Common to all, as to experiment: DAPPL (digital affinity profiling via proximity ligation, sequencing); 10 mM Tris-HCl pH 7.5, 50 mM NaCl, 1 mM DTT, 4% glycerol, room temperature, 30 min; GST-TFs on glutathione beads, 16-mer random dsDNA library, 0.1% formaldehyde crosslink after washing; high values mean tight binding
What all share (settings): protein: recombinant; tags: N-terminal GST; dsDNA, one strand shown

One experiment addresses T1, FLI1 (Homo sapiens, UniProt Q01543 1-452).
T1 sequence: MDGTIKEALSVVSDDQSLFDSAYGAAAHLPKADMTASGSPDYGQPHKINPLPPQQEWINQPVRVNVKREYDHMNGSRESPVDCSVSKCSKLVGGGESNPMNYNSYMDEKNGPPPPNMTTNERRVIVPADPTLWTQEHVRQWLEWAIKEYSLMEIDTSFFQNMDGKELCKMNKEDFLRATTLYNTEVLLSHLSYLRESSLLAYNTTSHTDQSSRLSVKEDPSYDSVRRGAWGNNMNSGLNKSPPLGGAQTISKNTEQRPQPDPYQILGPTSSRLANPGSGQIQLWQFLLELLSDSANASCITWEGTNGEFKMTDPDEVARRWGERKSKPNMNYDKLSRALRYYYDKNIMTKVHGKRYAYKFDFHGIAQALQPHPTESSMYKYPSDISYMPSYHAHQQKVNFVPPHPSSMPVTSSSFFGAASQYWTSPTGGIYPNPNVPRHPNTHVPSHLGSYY
The gist of the method:
(§1)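 Beads coated with glutathione captured GST-fused human transcription factors that had been expressed in yeast, and the factors were then given DNA barcodes and pooled with a tag-only sample. The pools were incubated with 200 nmole of a random double-stranded 16-mer DNA library in Tris/NaCl/DTT/glycerol buffer for 30 min at room temperature, washed, crosslinked with 0.1% formaldehyde and proximity-ligated with BsaI/T4 ligase at 37 °C for 1 h. PCR amplification and Illumina NextSeq500 sequencing came last. Binding signal is each hexamer's read frequency for a factor divided by its frequency for the tag-only sample.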

The target of the next experiment is T2, ELK1 (Homo sapiens, UniProt P19419 1-428).
T2 sequence: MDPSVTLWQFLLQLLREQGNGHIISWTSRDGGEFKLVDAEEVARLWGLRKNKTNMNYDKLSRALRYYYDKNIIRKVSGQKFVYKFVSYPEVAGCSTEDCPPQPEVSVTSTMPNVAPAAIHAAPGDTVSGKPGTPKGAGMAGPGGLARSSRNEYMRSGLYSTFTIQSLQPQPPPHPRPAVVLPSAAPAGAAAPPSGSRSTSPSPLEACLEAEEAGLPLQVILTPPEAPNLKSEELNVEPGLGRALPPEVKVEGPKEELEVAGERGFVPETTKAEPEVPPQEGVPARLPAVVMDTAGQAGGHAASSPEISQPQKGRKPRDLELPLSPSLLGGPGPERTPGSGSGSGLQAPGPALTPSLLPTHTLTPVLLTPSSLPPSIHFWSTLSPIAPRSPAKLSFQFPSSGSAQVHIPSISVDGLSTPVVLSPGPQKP
The gist of the method: as §1

In the next experiment the target is T3, GABPA (Homo sapiens, UniProt Q06546 1-454).
T3 sequence: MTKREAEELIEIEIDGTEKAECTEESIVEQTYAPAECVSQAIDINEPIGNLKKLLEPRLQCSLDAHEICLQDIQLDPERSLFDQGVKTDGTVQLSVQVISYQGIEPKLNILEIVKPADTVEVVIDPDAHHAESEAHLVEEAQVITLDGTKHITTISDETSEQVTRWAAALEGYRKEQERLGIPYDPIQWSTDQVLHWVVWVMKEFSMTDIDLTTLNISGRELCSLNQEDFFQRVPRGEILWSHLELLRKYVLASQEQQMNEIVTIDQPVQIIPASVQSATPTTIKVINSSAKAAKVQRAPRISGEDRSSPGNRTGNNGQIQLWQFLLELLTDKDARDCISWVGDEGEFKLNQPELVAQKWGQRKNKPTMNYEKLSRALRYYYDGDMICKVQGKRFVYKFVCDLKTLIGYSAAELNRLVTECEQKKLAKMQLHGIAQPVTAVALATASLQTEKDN
The gist of the method: as §1

The target in a further experiment is T4, ERG (Homo sapiens, UniProt P11308 1-479).
T4 sequence: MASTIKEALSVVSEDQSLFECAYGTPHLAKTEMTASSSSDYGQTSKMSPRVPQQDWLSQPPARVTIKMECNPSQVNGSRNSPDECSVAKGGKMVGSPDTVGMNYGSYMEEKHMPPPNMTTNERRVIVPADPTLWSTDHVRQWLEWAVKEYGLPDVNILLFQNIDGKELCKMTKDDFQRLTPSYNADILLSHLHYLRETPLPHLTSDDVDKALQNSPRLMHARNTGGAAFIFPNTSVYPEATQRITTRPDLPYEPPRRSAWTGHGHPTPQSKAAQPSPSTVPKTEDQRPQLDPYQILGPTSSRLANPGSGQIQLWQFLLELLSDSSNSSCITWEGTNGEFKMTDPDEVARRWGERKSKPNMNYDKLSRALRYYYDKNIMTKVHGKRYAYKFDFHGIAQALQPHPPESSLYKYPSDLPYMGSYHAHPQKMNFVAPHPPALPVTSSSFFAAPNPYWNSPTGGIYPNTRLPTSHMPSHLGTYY
The gist of the method: as §1

The next experiment deals with ELF1 (Homo sapiens, UniProt P32519 1-619). A digest of the protocol:
as §1

For the next experiment, the target named is T5, EHF (Homo sapiens, UniProt Q9NZC4 1-300).
T5 sequence: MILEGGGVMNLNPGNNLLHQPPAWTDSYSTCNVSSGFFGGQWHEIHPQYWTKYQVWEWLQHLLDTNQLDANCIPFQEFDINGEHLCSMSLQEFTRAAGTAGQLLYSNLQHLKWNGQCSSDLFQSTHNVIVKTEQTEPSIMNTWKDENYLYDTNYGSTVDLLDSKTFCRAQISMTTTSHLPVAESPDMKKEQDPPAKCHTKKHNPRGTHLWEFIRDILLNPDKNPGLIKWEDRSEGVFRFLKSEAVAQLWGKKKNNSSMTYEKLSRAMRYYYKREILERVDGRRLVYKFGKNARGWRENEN
A digest of the protocol:
as §1

For a further experiment, the target named is SPI1 (Homo sapiens, UniProt P17947 1-270). The gist of the method:
as §1

The next experiment addresses SPIB (Homo sapiens, UniProt Q01892 1-262). A digest of the protocol:
as §1

A further experiment addresses T6, ELK3 (Homo sapiens, UniProt P41970 1-407).
T6 sequence: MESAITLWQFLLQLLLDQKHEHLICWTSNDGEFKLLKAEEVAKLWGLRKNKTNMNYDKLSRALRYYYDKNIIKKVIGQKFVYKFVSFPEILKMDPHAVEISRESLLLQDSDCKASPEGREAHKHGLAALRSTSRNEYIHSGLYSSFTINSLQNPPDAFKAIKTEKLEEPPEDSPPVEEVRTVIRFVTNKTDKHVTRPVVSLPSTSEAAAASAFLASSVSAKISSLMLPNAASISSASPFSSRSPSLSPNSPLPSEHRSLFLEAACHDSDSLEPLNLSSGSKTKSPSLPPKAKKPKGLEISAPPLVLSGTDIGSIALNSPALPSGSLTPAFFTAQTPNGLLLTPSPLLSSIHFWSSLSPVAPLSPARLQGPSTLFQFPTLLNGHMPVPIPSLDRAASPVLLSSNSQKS
A digest of the protocol:
as §1

The next experiment addresses T7, FEV (Homo sapiens, UniProt Q99581 1-238).
T7 sequence: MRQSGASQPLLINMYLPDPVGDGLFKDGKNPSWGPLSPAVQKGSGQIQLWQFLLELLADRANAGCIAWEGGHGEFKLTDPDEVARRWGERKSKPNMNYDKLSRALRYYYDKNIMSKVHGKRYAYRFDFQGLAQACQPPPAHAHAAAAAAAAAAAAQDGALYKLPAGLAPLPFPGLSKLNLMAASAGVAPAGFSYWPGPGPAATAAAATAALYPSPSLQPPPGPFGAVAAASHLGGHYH
The gist of the method: as §1

The target in the next experiment is ETV5 (Homo sapiens, UniProt P41161 1-510). A digest of the protocol:
as §1

The target of the next experiment is T8, SPIC (Homo sapiens, UniProt Q8N5J4 1-248).
T8 sequence: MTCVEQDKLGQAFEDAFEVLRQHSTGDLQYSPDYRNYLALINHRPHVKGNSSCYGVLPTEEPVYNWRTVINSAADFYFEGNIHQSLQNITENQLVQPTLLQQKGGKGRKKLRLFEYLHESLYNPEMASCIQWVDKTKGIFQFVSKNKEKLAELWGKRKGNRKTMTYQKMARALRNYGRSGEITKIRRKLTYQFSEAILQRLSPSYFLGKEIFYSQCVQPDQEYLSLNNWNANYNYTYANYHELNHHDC
A digest of the protocol:
as §1

A further experiment concerns the target ELF4 (Homo sapiens, UniProt Q99607 1-663). A digest of the protocol: as §1
In the next experiment the target is ETV1 (Homo sapiens, UniProt P50549 1-477). A digest of the protocol: as §1
ETV1, sequence (P50549 whole entry): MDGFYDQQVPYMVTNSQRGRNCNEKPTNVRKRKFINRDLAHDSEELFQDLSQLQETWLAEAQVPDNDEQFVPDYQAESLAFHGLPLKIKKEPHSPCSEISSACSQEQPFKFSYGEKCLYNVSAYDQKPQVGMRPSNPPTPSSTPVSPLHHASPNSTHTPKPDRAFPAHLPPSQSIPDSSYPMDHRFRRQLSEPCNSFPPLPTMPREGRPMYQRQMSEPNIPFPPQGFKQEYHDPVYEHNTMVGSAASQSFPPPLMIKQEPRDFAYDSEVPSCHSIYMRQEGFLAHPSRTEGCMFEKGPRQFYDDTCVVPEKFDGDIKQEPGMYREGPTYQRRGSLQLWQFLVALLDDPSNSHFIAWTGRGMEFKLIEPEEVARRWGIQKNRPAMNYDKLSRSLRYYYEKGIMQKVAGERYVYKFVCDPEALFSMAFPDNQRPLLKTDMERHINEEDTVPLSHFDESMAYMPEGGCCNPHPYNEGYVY
The target in the next experiment is T9, ERF (Homo sapiens, UniProt P50548 1-548).
T9 sequence: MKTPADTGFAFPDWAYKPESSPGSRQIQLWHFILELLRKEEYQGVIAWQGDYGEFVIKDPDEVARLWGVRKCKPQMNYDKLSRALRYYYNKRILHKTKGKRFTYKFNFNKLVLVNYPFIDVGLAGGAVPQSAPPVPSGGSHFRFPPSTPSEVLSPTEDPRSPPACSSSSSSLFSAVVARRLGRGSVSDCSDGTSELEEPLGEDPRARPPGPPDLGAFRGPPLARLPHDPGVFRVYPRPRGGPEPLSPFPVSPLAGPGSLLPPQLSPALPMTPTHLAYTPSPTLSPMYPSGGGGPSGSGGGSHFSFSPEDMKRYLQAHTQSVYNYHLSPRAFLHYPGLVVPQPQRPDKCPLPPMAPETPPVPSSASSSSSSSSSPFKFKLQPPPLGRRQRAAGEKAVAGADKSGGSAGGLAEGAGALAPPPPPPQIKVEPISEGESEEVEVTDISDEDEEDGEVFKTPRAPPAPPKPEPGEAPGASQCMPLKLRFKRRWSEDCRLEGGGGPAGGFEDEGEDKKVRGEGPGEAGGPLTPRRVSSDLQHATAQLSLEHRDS
A digest of the protocol:
as §1

The target in a further experiment is T10, ETS2 (Homo sapiens, UniProt P15036 1-469).
T10 sequence: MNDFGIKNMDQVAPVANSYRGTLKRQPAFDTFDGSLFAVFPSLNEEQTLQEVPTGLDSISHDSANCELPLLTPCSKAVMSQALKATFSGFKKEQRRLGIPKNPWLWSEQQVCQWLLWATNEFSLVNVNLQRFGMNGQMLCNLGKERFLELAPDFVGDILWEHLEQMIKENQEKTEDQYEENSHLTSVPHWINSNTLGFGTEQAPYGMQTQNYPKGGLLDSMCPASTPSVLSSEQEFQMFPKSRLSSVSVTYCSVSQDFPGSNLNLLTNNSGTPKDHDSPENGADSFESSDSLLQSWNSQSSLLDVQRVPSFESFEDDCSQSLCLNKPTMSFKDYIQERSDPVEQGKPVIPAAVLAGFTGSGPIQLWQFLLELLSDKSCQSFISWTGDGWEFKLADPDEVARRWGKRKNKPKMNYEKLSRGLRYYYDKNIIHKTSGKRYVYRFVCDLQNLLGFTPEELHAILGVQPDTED
A digest of the protocol: as §1

Another experiment concerns the target T11, ELF5 (Homo sapiens, UniProt Q9UKW6-2 1-255).
T11 sequence: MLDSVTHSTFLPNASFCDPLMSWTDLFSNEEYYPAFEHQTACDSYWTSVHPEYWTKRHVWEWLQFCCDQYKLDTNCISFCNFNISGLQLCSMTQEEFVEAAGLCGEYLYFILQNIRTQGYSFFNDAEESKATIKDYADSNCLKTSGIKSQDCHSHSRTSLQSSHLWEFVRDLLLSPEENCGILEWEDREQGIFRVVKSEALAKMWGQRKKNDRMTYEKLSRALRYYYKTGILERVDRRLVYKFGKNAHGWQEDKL
A digest of the protocol: as §1

A further experiment deals with T12, ETV3 (Homo sapiens, UniProt P41162-2 1-143).
T12 sequence: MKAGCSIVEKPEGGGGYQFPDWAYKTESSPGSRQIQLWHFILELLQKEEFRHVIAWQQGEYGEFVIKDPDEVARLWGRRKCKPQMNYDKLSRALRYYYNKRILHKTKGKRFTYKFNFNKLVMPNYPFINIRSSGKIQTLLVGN
The gist of the method: as §1

A further experiment has as its target ETV6 (Homo sapiens, UniProt P41212 1-452). The gist of the method: as §1

ETV6, sequence (P41212 whole entry): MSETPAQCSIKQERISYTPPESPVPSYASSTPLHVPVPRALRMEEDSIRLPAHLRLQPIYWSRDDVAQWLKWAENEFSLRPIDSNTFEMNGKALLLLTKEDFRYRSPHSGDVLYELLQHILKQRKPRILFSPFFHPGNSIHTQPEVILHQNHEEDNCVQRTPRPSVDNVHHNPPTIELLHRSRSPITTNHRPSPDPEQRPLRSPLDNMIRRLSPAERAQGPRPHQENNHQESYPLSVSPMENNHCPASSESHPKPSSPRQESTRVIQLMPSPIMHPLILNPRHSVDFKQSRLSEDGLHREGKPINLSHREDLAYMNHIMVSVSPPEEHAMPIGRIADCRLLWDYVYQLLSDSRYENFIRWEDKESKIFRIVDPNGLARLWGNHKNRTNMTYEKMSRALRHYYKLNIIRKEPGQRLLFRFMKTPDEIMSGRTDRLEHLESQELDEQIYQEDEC
SPIB, sequence (Q01892 whole entry): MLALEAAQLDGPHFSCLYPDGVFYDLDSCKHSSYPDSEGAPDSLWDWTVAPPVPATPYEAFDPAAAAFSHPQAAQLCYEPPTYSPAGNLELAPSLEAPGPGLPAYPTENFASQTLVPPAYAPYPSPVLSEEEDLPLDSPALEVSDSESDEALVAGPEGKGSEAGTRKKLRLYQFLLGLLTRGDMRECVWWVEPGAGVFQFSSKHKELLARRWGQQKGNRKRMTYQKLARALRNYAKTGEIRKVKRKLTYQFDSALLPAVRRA
ELF1, sequence (P32519 whole entry): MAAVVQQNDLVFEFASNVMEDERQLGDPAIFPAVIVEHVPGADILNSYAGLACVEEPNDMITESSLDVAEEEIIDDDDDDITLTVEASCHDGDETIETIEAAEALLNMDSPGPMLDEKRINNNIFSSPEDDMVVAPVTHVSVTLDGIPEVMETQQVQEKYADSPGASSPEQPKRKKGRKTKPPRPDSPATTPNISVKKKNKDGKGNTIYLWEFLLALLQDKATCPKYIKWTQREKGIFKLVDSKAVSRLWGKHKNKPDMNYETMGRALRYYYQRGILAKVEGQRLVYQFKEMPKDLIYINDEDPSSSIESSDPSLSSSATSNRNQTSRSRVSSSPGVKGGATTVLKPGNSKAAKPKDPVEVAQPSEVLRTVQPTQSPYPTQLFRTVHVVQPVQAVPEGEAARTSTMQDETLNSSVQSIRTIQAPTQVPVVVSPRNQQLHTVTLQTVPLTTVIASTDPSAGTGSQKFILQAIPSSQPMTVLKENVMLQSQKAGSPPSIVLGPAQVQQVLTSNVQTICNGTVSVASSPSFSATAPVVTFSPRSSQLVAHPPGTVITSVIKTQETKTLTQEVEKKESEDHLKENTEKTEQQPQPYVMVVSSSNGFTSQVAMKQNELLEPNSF
ELF4, sequence (Q99607 whole entry): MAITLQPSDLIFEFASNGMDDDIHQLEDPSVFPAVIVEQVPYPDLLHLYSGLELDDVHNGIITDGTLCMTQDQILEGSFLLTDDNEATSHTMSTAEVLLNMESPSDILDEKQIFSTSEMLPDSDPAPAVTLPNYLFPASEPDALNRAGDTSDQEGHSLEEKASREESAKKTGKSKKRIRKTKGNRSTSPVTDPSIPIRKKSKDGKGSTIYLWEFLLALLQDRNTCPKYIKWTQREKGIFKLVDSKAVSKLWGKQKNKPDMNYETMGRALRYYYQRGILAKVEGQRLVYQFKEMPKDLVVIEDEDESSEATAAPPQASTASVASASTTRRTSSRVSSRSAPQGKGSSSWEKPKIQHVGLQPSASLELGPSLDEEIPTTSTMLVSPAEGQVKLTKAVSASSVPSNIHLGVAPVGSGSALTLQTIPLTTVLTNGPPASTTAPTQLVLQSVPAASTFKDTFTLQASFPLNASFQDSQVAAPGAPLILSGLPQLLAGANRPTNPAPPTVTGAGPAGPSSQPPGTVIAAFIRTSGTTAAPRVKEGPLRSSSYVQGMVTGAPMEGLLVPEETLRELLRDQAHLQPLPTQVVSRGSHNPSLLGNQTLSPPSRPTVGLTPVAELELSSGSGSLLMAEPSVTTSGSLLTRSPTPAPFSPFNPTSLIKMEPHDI
ETV5, sequence (P41161 whole entry): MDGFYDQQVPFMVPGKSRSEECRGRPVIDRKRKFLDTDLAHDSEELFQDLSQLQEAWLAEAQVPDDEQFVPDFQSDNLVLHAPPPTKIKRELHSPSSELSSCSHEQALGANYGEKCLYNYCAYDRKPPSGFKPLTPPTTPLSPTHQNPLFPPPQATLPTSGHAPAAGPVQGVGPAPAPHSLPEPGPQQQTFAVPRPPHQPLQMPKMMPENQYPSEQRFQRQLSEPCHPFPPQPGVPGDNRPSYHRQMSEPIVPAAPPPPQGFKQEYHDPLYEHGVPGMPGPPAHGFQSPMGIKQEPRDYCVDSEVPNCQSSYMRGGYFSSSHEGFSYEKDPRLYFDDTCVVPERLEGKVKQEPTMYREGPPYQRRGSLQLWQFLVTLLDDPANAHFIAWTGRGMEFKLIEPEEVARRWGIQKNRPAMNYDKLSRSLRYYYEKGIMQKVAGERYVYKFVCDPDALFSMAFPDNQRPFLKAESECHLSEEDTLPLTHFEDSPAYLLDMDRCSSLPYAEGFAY

Regarding GTGTCC, the binding signal with FLI1 is 1.03 fold enrichment (6-mer frequency, TF over GST control); in the experiment with ELK1, 1.07 fold enrichment (6-mer frequency, TF over GST control); with GABPA, 1.1 fold enrichment (6-mer frequency, TF over GST control); with ERG it was 1.13 fold enrichment (6-mer frequency, TF over GST control); in the experiment with ELF1 it was 1.1 fold enrichment (6-mer frequency, TF over GST control); with EHF, 1.08 fold enrichment (6-mer frequency, TF over GST control). Besides, the binding signal in the experiment with SPI1 was 1.08 fold enrichment (6-mer frequency, TF over GST control); with SPIB, 1.13 fold enrichment (6-mer frequency, TF over GST control); with ELK3, 1.05 fold enrichment (6-mer frequency, TF over GST control); in the experiment with FEV it was 1.1 fold enrichment (6-mer frequency, TF over GST control); in the experiment with ETV5 it was 1.16 fold enrichment (6-mer frequency, TF over GST control); with SPIC it was 1.2 fold enrichment (6-mer frequency, TF over GST control). The binding signal in the experiment with ELF4 is 1.08 fold enrichment (6-mer frequency, TF over GST control); with ETV1 it was 1.02 fold enrichment (6-mer frequency, TF over GST control); with ERF, 1.06 fold enrichment (6-mer frequency, TF over GST control); with ETS2 it was 1.16 fold enrichment (6-mer frequency, TF over GST control); in the experiment with ELF5 it was 1.1 fold enrichment (6-mer frequency, TF over GST control); with ETV3 it was 1.2 fold enrichment (6-mer frequency, TF over GST control). The binding signal in the experiment with ETV6 is 1.02 fold enrichment (6-mer frequency, TF over GST control).

The record behind these values is article PMC7862700, “An all-to-all approach to the identification of sequence-specific readers for epigenetic DNA modifications on cytosine”.
